Several values for one entry are separate records, joined by “and”; a condition that tells them apart may be missing. Equal values may be shown once. Inconclusive results are not listed. Activity calls are given as the source filed them. Calls follow the shape of the dose curve; as a rule, active = well fitted activation curve with a large enough effect; inconclusive = small, poorly fitted or top-dose-only effect; inactive = no such curve, though single readings can be large or run the other way.
Experiment: Extended Characterization of HPGD Inhibitors: PGE2 Assay in LNCaP Cells
Details: PGE2 HTRF level, 16 h; series mostly up to 100 µM
From the text: The central role of HPGD is to inactivate prostaglandins such as prostaglandin E2 (PGE2) or prostaglandin D2 (PGD2). These prostaglandins are involved in a number of processes, including inflammation, differentiation, and cellular signaling, which makes HPGD an important target for pharmacological intervention. A number of prostaglandins of particular biological interest have been identified as substrates of HPGD. […] Over-production of PGE2 has been reported to promote tumor-associated neovascularization, cell proliferation, and tumor growth. […] In this orthogonal assay, we set out to measure if compounds were able to increase PGE2 production NIH Chemical Genomics Center [NCGC] NIH Molecular Libraries Probe Centers Network [MLPCN] MLPCN Grant: MH084681 Assay Submitter (PI): Structural Genomics Consortium
A549 cells, LNCaP cells or media were dispensed in 384-well plates (ProxiPlate-384 Plus, PerkinElmer, Shelton, CT) at 5,000 cells/9.9 uL/well using a CappAero384 multichannel pipette (Odense, Denmark). Separately on the plate, 10 uL of PGE2 calibration standards at a starting assay concentration of 5,000 pg/mL (1:2 dilution, 12-points, n = 1, prepared in media, Cisbio, Bedford, MA) were dispensed. Compounds (100 nL, final concentration range from 41.9 nM to 100 uM) were transferred using an ATS Acoustic Liquid Dispenser (EDC Biosystems, Fremont, CA). After being mixed using an automated liquid handler (CyBio, Jena, Germany), samples were incubated (37 deg C, 5% CO2, under a humidified atmosphere) for 16 hours. PGE2 labeled conjugates were added to each well, first 5 uL of PGE2-d2, followed by 5 uL of anti-PGE2-cryptate, centrifuged (1,500 rpm, 15 sec) and incubated (RT, protected from light) for 5 hours. Time-resolved fluorescence intensity (320 nm excitation, 615 and 665 nm emission) was measured using an Envision plate reader (PerkinElmer). Data was expressed as the ratio of 665 nm/615 nm emissions. Concentration (pg/mL) of samples were calculated from a 4-parameter logistic calibration curves of the PGE2 standards.

Compound | Potency
N#Cc1ccccc1CNc1nc2ncc(Br)cc2[nH]1 | inactive
O=[N+]([O-])c1cccc(CSc2nc3ncc(Br)cc3[nH]2)c1 | inactive
CC(C)(C)c1ccc(CSc2nc3ncc(Br)cc3[nH]2)cc1 | 35.2 µM (active)
Cc1cccc(-n2cnc3cc(C(=O)N4CCCCC4)ccc32)c1 | 702 nM (active) and 884 nM (active)
FC(F)(F)c1ccc(CSc2nc3ncc(Br)cc3[nH]2)cc1 | 44.3 µM (active)
Clc1ccc(CSc2nc3ncc(Br)cc3[nH]2)cc1Cl | 22.2 µM (active)
COc1ccc(CSc2nc3ncc(Br)cc3[nH]2)cc1F | 22.2 µM (active)
O=[N+]([O-])c1ccccc1CSc1nc2ncc(Br)cc2[nH]1 | 0.352 µM (active)
N#Cc1cccc(CSc2nc3ncc(Br)cc3[nH]2)c1 | 35.2 µM (active)
O=C(c1ccc2c(c1)ncn2-c1ccccc1)N1CCCCC1 | 0.28 µM (active)
CCCCn1cnc2cc(C(=O)N3CCCCC3)ccc21 | 4.43 µM (active)
Cc1ccc(-n2cnc3cc(C(=O)N4CCCCC4)ccc32)cc1 | 0.443 µM (active)
Clc1cccc(CSc2nc3ncc(Br)cc3[nH]2)c1 | 44.3 µM (active)
Brc1cnc2nc(SCc3ccccc3)[nH]c2c1 | 44.3 µM (active)
Clc1ccccc1CSc1nc2ncc(Br)cc2[nH]1 | 44.3 µM (active)
CC(C)c1cccc(-n2cnc3cc(C(=O)N4CCCCC4)ccc32)c1 | 2.8 µM (active)
